Measured values reported in the supplement of paper PMC11172423.

system: Madurella mycetomatis MM55; assay: growth relative to untreated control; higher = less inhibition, active = 20 or less; settings: 25 µM
Outline: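 Hyphal fragments of M. mycetomatis MM55 or F. senegalensis CBS197.79 were suspended in colourless RPMI 1640 with L-glutamine and MOPS at 68–72% transmission at 660 nm. They were exposed in 96-well plates to compound at 100 or 25 µM for 7 days at 37 °C. Viability was read with MTS (2 h, 490 nm) or resazurin (600 nm). Growth is metabolic activity relative to the untreated growth control, both corrected with a medium-plus-dye blank.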

Compound	growth
CCS(=O)(=O)N1CC(CC#N)(n2cc(-c3ncnc4[nH]ccc34)cn2)C1	94.3% (inactive)
C[C@H](NC(=O)c1cc2nc(C(F)(F)F)ccc2[nH]1)c1ccccc1	86.1% (inactive)
N#Cc1ccc(-c2n[nH]c3ccc(-c4n[nH]c(CC(F)(F)F)n4)cc23)cc1	109% (inactive)
FC(F)(F)c1ccc(CNc2ccc(Cc3c[nH]c4ncc(Cl)cc34)cn2)cn1	93.1% (inactive)
Cc1cc2c(cc1Cl)N(C(=O)Nc1cc(F)cc(-c3cncnc3)c1)CC2	106% (inactive)
C=CC(=O)Nc1cc(Nc2nccc(-c3cn(C)c4ccccc34)n2)c(OC)cc1N(C)CCN(C)C	3.84% (active)
O=C(c1ccc(Nc2nccc(-c3ccc(Cl)cc3)n2)cc1)N1CC[C@@H](CO)C1	113% (inactive)
O=C(O)c1ccc2c(c1)nc(Nc1cccc(Cl)c1)c1ccncc12	125% (inactive)
CCN1CCC(c2cc(C)c3nc(-c4cc5c(C)nc(C)cn5n4)cc(=O)n3c2)CC1	80.2% (inactive)
CC(C)(C)NCc1cc(Nc2ccnc3cc(Cl)ccc23)c2c(c1O)CCCC2	113% (inactive)
CN(C)CCOc1ccc2nc(-c3cccc(OCc4ccccc4)c3)[nH]c2c1C#N	4.87% (active)
Cc1cc(C)c(Nc2ccnc(Nc3ccc(C#N)cc3)n2)c(C)c1	92.4% (inactive)
CC(C)Nc1cc2c(cn1)nc(Nc1cc(Cl)cc(C#N)c1)n2C1CCNCC1	106% (inactive)
CNC(=O)c1cc(Oc2ccc(NC(=O)Nc3ccc(Cl)c(C(F)(F)F)c3)c(F)c2)ccn1	69.9% (inactive)
COc1ccc(-n2nc(C)c3c2NC(=O)CC3c2ccccc2OCc2ccc(F)cc2)cc1 (stereo unspecified)	41.5% (inactive)
CCC(C)n1ncn(-c2ccc(N3CCN(c4ccc(OCC5COC(Cn6cncn6)(c6ccc(Cl)cc6Cl)O5)cc4)CC3)cc2)c1=O (stereo unspecified)	5.47% (active)
CN(c1ncc2nc(Nc3cc(Cl)cc(C(F)(F)F)c3)n(C3CCNCC3)c2n1)C1CC1	54.8% (inactive)
COc1ccc(CCNc2nccc(-c3cc(Cl)cc(C(F)(F)F)c3)n2)cc1	110% (inactive)

Compound	growth
Cc1cc(C(=O)N2CCOc3c(cc(-c4csc5ccccc45)cc3OCCc3ccccn3)C2)n(C)n1	5.62% (active)
FC(F)(F)c1cc(Cl)cc(Nc2nc3cnc(NC4CCOCC4)nc3n2C2CCNCC2)c1	111% (inactive)
CN(C)C1CC(NC(=O)c2ccc(Nc3nccc(-c4ccc(Cl)c(C(F)(F)F)c4)n3)cc2)C1 (stereo unspecified)	7.71% (active)
CCN(CC)CCNC(=O)c1ccc(NC(=O)c2cc3c(C)nn(-c4ccc(Cl)cc4)c3s2)cc1	59.2% (inactive)
OCCN1CCN(CCCN2c3ccccc3Sc3ccc(C(F)(F)F)cc32)CC1	3.76% (active)
O=C1CN(C(=O)CCC2CCCC2)C(c2ccc(F)cc2)c2cc(Cl)ccc2N1 (stereo unspecified)	69.6% (inactive)
CC(C)(C)c1nc(-c2cccc(NS(=O)(=O)c3c(F)cccc3F)c2F)c(-c2ccnc(N)n2)s1	103% (inactive)
CN[C@@H]1[C@H](O)[C@H](NC)[C@H]2O[C@@]3(O)C(=O)C[C@@H](C)O[C@H]3O[C@@H]2[C@H]1O	99.5% (inactive)
CCC1=C(c2ccc(C)cc2)S(=O)(=O)N=C1N1CCC(C(=O)NCCN2CCCCC2C)CC1 (stereo unspecified)	88% (inactive)
CCOc1ccc(-c2nc(NC(=O)Cc3cccc(OC)c3)sc2C)cc1	99.6% (inactive)
O=C1NCN(c2ccccc2)C12CCN(CCCC(c1ccc(F)cc1)c1ccc(F)cc1)CC2	7.29% (active)
O=C(Nc1cccc(-c2n[nH]c3ccc(-c4n[nH]c(C5CCCN5)n4)cc23)c1)C1CC1 (stereo unspecified)	62.4% (inactive)
CCSC1CCCCC1NCCn1c(=O)oc2cccnc21 (stereo unspecified)	37.9% (inactive)
C[C@@H](c1nc(-c2ccc(C#N)cc2)cs1)[C@](O)(Cn1cncn1)c1ccc(F)cc1F	3.04% (active)
O=C(NC1CCNCC1)c1ccc(Nc2nccc(-c3ccc(Cl)cc3)n2)cc1	37.4% (inactive)
CCOc1cc([C@@H](CS(C)(=O)=O)N2C(=O)c3cccc(NC(C)=O)c3C2=O)ccc1OC	98.3% (inactive)
Cc1nc2ccccn2c1C1(O)C(=O)Nc2c(Cl)cc(Cl)cc21 (stereo unspecified)	99.3% (inactive)
Cn1cnc2c(F)c(Nc3ccc(Br)cc3Cl)c(C(=O)NOCCO)cc21	110% (inactive)
